From PubChem BioAssay
The source made the active and inactive calls. Unless noted, how the calls were made is not given here.

Legend:
[1] = circadian clock period modulators, cell-based, LOPAC library, luminescence reporter (AID 2774); conditions: circadian reporter cells, at 7 µM, actives lie on both sides;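 further: values are relative to mean of DMSO wells on each plate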
[2] = tested on: Hepatitis C virus NS3 helicase; experiment: HCV NS3 helicase inhibitors, primary screen, biochemical, fluorescence polarization, LOPAC1280 library (AID 687035; in the data active means inhibition above about 37%); conditions: Purified HCV NS3 helicase, Cy5-dT15 ssDNA binding fluorescence polarization; stronger effect = higher value; concentration not given here
[3] = Cy5 fluorescence quenching or enhancement artefacts, artefact control for HCV NS3 helicase inhibitor project, biochemical, LOPAC1280 (AID 687037); conditions: Cy5-DNA-NS3h complex fluorescence interference counterscreen
[4] = sensitizers of A549 cells to miR-34 induction, primary screen, imaging, A549 dox-inducible miR-34, nuclei and caspase counts (AID 1347080;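 active means compounds whose cell count with miR-34 switched on is under 0.7 times the count with it off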); conditions: A549 miR-34 inducible, Hoechst nuclei count, 48 h
[5] = phospholipid biosynthesis inhibitors in animal cells, primary screen, cell-based, LOPAC library, screen 4 (AID 1347384); conditions: phospholipid biosynthesis inhibition screen, at 10 µM
[6] = viability rescue of complex I mutant cybrids, primary screen, cell-based, galactose medium, ATP luminescence (AID 1645843;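 active means z-score of at least 1.8 in each of two replicates, scored against plate mean and spread of sample wells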;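 further: positive z means more ATP and so rescue of galactose-driven cybrid death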); conditions: complex I mutant cybrid cells, 72 h, stronger effect = higher value
[7] = liver-stage malaria parasite growth inhibition, primary screen, cell-based, HepG2, luciferase luminescence, HepG2 viability (AID 624349; in the data active means parasite load remaining mostly below about 12%, no sharp cut-off; inactive means mostly above about 10%;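 further: 100% = mean of DMSO negative control wells on the same plate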); conditions: P. berghei liver stage in HepG2, luciferase luminescence, concentration not given here; parasite load remaining: stronger effect = lower value; viability: measured here: HepG2 viability without parasites
[8] = survival rescue of mitochondrial mutant cells in low glucose, primary screen, MELAS cybrids, Rieske KO mouse fibroblasts, CellTiter-Glo (AID 1508586;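 active means mean z-score across replicates of 1.96 or higher in either the MELAS or the Rieske mutant cell line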;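 further: z relative to plate mean and SD of compound and empty wells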)
[9] = stronger effect = lower value, cell number ratio, induced over uninduced
[10] = measured here: relative caspase fold change +Dox/-Dox
[11] = measured here: total cells with miR-34 induction, stronger effect = lower value
[12] = measured here: total cells without miR-34 induction

Compound	period change [1]	inhibition [2]	fluorescence ratio (interference) [3]	fold change [4, 9]	fold change [4, 10]	cell count [4, 11]	cell count [4, 12]	outcome [5]	z-score [6]	parasite load remaining [7]	viability [7]	z-score ([8]; MELAS cybrid survival, CellTiter-Glo 48 h, stronger effect = higher value)	z-score ([8]; Rieske KO mouse fibroblast survival, CellTiter-Glo 72 h)
Oc1ccccc1O	-0.735 h (inactive)	-1% (inactive)	1 (inactive)	1.03 (inactive)	1.8	7780	7580	inactive	-1.42 (inactive)	–	–	–	–
O=[N+]([O-])c1ccc(CNc2nc(NCc3cccc(C(F)(F)F)c3)nc3nc[nH]c23)cc1	–	–	–	–	–	–	–	–	–	41.7% (inactive)	142%	–	–
N#Cc1cc([N+](=O)[O-])c2sc(C(N)=O)[n+]([O-])c2c1	–	–	–	–	–	–	–	–	–	32.2% (inactive)	76.2%	–	–
N[C@H](CCCP(=O)(O)O)C(=O)O	–	-1% (inactive)	1.1 (inactive)	0.903 (inactive)	1.61	9420	10400	inactive	0.08 (inactive)	–	–	–	–
CN(CC[C@@H](Oc1ccc(C(F)(F)F)cc1)c1ccccc1)CC(=O)O	–	-2% (inactive)	0.9 (inactive)	1.05 (inactive)	2.04	10800	10300	inactive	0.395 (inactive)	–	–	–	–
CN(C)CCCc1cc(C(=O)Nc2ccc(-c3ccncc3)cc2)ccc1O	–	-1% (inactive)	1 (inactive)	1 (inactive)	1.13	7450	7450	inactive	1.58 (inactive)	–	–	–	–
CC(C)c1cccc(C(C)C)c1N1C(=O)c2ccc(O)cc2C1=O	–	0% (inactive)	0.9 (inactive)	1.39 (inactive)	0.841	1810	1300	inactive	0.3 (inactive)	–	–	–	–
Clc1ccc(N2CCN(Cc3cc4ccccn4n3)CC2)cc1	–	-6% (inactive)	0.9 (inactive)	1.01 (inactive)	1.14	9670	9570	inactive	-1.08 (inactive)	–	–	–	–
CCN(CC)CCNC(=O)c1ccc(NS(C)(=O)=O)cc1	–	-2% (inactive)	1.1 (inactive)	1.02 (inactive)	0.826	10400	10100	inactive	0.325 (inactive)	–	–	–	–
COc1cc(N)c(Cl)cc1C(=O)OCCN1CCCCC1	–	-5% (inactive)	1 (inactive)	1.11 (inactive)	1.42	10600	9550	inactive	0.695 (inactive)	–	–	–	–
CC(=O)/C=C1\C(=O)N(C)c2ccccc21	–	-2% (inactive)	0.9 (inactive)	0.98 (inactive)	1.31	6920	7060	inactive	-1.48 (inactive)	–	–	–	–
Nc1ccc(-c2ccc3ccccc3n2)cc1	–	-2% (inactive)	1 (inactive)	1.1 (inactive)	1.06	7600	6930	inactive	-1.29 (inactive)	–	–	–	–
Nc1nc(OCC2CCCCC2)c2[nH]cnc2n1	–	-2% (inactive)	1 (inactive)	1.47 (inactive)	1.19	7330	4990	inactive	-0.68 (inactive)	–	–	–	–
C=C1C[C@@]23CC[C@H]4[C@@](C)(CCC[C@@]4(C)C(=O)O)[C@@H]2CC[C@]1(O)C3	–	-3% (inactive)	1 (inactive)	0.931 (inactive)	1.06	9720	10400	inactive	0.98 (inactive)	–	–	–	–
N[C@H](C(=O)O)[C@H](Cc1ccccc1)C(=O)O	–	-1% (inactive)	1 (inactive)	0.97 (inactive)	1.76	10400	10700	inactive	0.705 (inactive)	–	–	–	–
COc1cc(C(O)CO)ccc1O (stereo unspecified)	–	-1% (inactive)	1 (inactive)	0.99 (inactive)	1.37	9940	10000	inactive	0.42 (inactive)	–	–	–	–
c1ccc2c(c1)CC(N1CCN(c3cccc4c3OCCO4)CC1)C2	–	-2% (inactive)	1 (inactive)	1.01 (inactive)	1.01	8000	7890	inactive	0.255 (inactive)	–	–	–	–
Oc1ccc(/C=C/c2ccc(/C=C/c3ccc(O)cc3)c(Br)c2)cc1	–	-3% (inactive)	1 (inactive)	1.33 (inactive)	1.11	3040	2280	inactive	0.44 (inactive)	–	–	–	–
CCNc1nc2c(ncn2[C@H]2C[C@H](O)[C@@H](CO)O2)c(=O)[nH]1	–	-2% (inactive)	1 (inactive)	0.97 (inactive)	1.78	9970	10300	inactive	-0.005 (inactive)	–	–	–	–
CC[n+]1c(/C=C/C=C2/N(C)c3ccccc3C2(C)C)sc2ccccc21	–	1% (inactive)	0.9 (inactive)	1.18 (inactive)	0.865	1270	1080	inactive	-1.04 (inactive)	–	–	–	–
C=CCNc1ncnc2ccc(Br)cc12	–	0% (inactive)	1 (inactive)	0.949 (inactive)	0.896	7410	7810	inactive	-1.29 (inactive)	–	–	–	–
CC(=O)O[C@H]1Cc2ccccc2N(C(N)=O)c2ccccc21	–	-4% (inactive)	1 (inactive)	0.953 (inactive)	1.06	10000	10500	inactive	0.61 (inactive)	–	–	–	–

Compound	period change [1]	inhibition [2]	fluorescence ratio (interference) [3]	fold change [4, 9]	fold change [4, 10]	cell count [4, 11]	cell count [4, 12]	outcome [5]	z-score [6]	parasite load remaining [7]	viability [7]	z-score ([8]; MELAS cybrid survival, CellTiter-Glo 48 h, stronger effect = higher value)	z-score ([8]; Rieske KO mouse fibroblast survival, CellTiter-Glo 72 h)
Cc1cc(Cn2cnc3c2C[C@@H](C(=O)O)N(C(=O)C(c2ccccc2)c2ccccc2)C3)ccc1N	–	0% (inactive)	1 (inactive)	1.01 (inactive)	2.03	10300	10200	inactive	0.405 (inactive)	–	–	–	–
CN1Cc2sccc2C(c2ccc(O)c(O)c2)C1 (stereo unspecified)	–	-3% (inactive)	1 (inactive)	1.06 (inactive)	2.13	10300	9720	inactive	-1.25 (inactive)	–	–	–	–
O=C(c1ccc(Cl)cc1)N1CCN(c2ccc([N+](=O)[O-])c3ncccc23)CC1	–	0% (inactive)	1 (inactive)	0.912 (inactive)	1.42	6530	7170	inactive	-1 (inactive)	–	–	–	–
COc1ccc(-c2cc3ncc(C)n3c(Nc3ncccc3C(N)=O)n2)cc1OC	–	-1% (inactive)	1 (inactive)	0.944 (inactive)	1.3	8700	9220	inactive	0.16 (inactive)	–	–	–	–
O=c1[nH]c(=S)[nH]c(-c2ccccc2)c1Cc1c(O)ccc2ccccc12	–	0% (inactive)	1 (inactive)	0.946 (inactive)	1.58	8710	9210	inactive	0.53 (inactive)	–	–	–	–
COc1ccc(/C=C2\COc3ccc(C)cc3C2=O)cc1O	–	1% (inactive)	1 (inactive)	1.16 (inactive)	2.59	3090	2660	inactive	-1.36 (inactive)	–	–	–	–
Cn1ncc(S(=O)(=O)Cc2ccccc2)c(Br)c1=O	–	-3% (inactive)	0.9 (inactive)	1.14 (inactive)	1.46	2510	2200	inactive	-1.24 (inactive)	–	–	–	–
C[C@](Cc1ccc(O)c(O)c1)(NN)C(=O)O	–	-4% (inactive)	1 (inactive)	0.947 (inactive)	1.36	9110	9620	inactive	-1.02 (inactive)	–	–	–	–
Clc1nccc2c1ccc1ccccc12	–	-2% (inactive)	1 (inactive)	1.47 (inactive)	1.16	8620	5870	inactive	0.565 (inactive)	–	–	–	–
Cc1cc2c(cc1Cl)N(C(=O)Nc1ccc(Oc3cccnc3C)nc1)CC2	–	-2% (inactive)	0.9 (inactive)	0.93 (inactive)	1.1	4820	5180	inactive	-1.26 (inactive)	–	–	–	–
O=c1cc(-c2ccccc2F)[nH]c2cc3c(cc12)OCO3	–	-7% (inactive)	0.9 (inactive)	1.11 (inactive)	0.744	1710	1540	inactive	-0.62 (inactive)	–	–	–	–
CCOC(=O)C1=C(C)NC(C)=C(C(=O)OCC)C1c1c(F)c(F)c(F)c(F)c1F	–	-5% (inactive)	0.9 (inactive)	1.11 (inactive)	0.622	5220	4680	inactive	-0.415 (inactive)	–	–	–	–
OC[C@H]1OC(n2cnc3c(N[C@H]4CCC[C@@H]4O)ncnc32)[C@H](O)[C@@H]1O (stereo partly specified)	–	-3% (inactive)	1 (inactive)	1.03 (inactive)	1.86	10800	10500	inactive	0.53 (inactive)	–	–	–	–
O=C1/C(=C/c2ccsc2)CC/C1=C\c1cccs1	–	-4% (inactive)	1 (inactive)	0.99 (inactive)	1.31	9920	10000	inactive	1.23 (inactive)	–	–	–	–
Brc1c(Br)c(Br)c2[nH]cnc2c1Br	–	0% (inactive)	1 (inactive)	1.11 (inactive)	2.37	3750	3380	inactive	-1.17 (inactive)	–	–	–	–
O=c1ccc2c(OCCCCc3ccccc3)c3ccoc3cc2o1	–	0% (inactive)	1 (inactive)	1.08 (inactive)	1.92	8160	7580	inactive	-0.515 (inactive)	–	–	–	–
C=C1C[C@@]23CC[C@H]4[C@@](C)(CCC[C@@]4(C)C(=O)OC4OC(CO)C(O)C(O)C4O)[C@@H]2CC[C@]1(OC1OC(CO)C(O)C(O)C1OC1OC(CO)C(O)C(O)C1O)C3 (stereo partly specified)	–	-1% (inactive)	1 (inactive)	1.06 (inactive)	0.521	10700	10100	inactive	0.675 (inactive)	–	–	–	–
COc1ccc2c(c1)CCC1C2CC[C@@]2(C)C1CC[C@@H]2NCCCCCCN1C(=O)CCC1=O (stereo partly specified)	–	-3% (inactive)	1 (inactive)	1.08 (inactive)	0.876	8060	7440	inactive	-1.29 (inactive)	–	–	–	–
Cc1cc(NC2CCCCC2)nc(-n2nc(C)cc2C)n1	–	-5% (inactive)	1 (inactive)	1.09 (inactive)	0.728	9360	8610	inactive	-1.04 (inactive)	–	–	–	–
O=C1NCc2c1c1c3ccccc3[nH]c1c1[nH]c3ccccc3c21	–	-1% (inactive)	1 (inactive)	1.15 (inactive)	0.688	1560	1350	inactive	-0.89 (inactive)	–	–	–	–
Cc1cc(NC(=O)c2cccc(NC(=O)C=CCN(C)C)c2)ccc1Nc1nccc(-c2cccnc2)n1	–	–	–	0.969 (inactive)	0.805	6190	6390	–	–	–	–	-0.659 (inactive)	0.143
